Reference: publication PMC11062922 (Nature Chemical Biology, 2023)
Like-named read-outs stand apart in the source and are kept apart here.

How the values were obtained:
AAK1 = test system: AAK1; parameters: species or system human, MV4-11 + K-562 + COLO205 + SK-N-BE2 + OVCAR-8; settings: read-out: apparent Kd, n = 1
BMP2K = test system: BMP2K; parameters: species or system human, MV4-11 + K-562 + COLO205 + SK-N-BE2 + OVCAR-8; settings: read-out: apparent Kd, n = 1
CSNK2A1;CSNK2A3 = test system: CSNK2A1;CSNK2A3; parameters: species or system human, MV4-11 + K-562 + COLO205 + SK-N-BE2 + OVCAR-8; settings: read-out: apparent Kd, n = 1
CSNK2A2 = test system: CSNK2A2; parameters: species or system human, MV4-11 + K-562 + COLO205 + SK-N-BE2 + OVCAR-8; settings: read-out: apparent Kd, n = 1
MELK = test system: MELK; parameters: species or system human, MV4-11 + K-562 + COLO205 + SK-N-BE2 + OVCAR-8; settings: read-out: apparent Kd, n = 1
NUAK1 = test system: NUAK1; parameters: species or system human, MV4-11 + K-562 + COLO205 + SK-N-BE2 + OVCAR-8; settings: read-out: apparent Kd, n = 1
PAK4 = test system: PAK4; parameters: species or system human, MV4-11 + K-562 + COLO205 + SK-N-BE2 + OVCAR-8; settings: read-out: apparent Kd, n = 1
PRKAG1 = test system: PRKAG1; parameters: species or system human, MV4-11 + K-562 + COLO205 + SK-N-BE2 + OVCAR-8; settings: read-out: apparent Kd, n = 1
Q6ZSR9 = Q6ZSR9 (human, UniProt Q6ZSR9); parameters: species or system MV4-11 + K-562 + COLO205 + SK-N-BE2 + OVCAR-8; settings: read-out: apparent Kd, n = 1
Chain of Q6ZSR9 (Q6ZSR9 whole entry, looked up): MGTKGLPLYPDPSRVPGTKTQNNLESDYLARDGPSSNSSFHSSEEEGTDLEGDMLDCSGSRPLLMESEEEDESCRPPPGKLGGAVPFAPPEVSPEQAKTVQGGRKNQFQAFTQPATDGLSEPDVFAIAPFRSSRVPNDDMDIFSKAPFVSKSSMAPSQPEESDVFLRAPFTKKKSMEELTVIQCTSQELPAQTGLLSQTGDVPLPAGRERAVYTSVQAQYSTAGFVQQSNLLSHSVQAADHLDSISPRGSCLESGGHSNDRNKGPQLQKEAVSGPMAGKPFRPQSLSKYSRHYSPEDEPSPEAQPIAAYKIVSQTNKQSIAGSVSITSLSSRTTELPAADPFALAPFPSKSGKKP

RET = test system: RET; parameters: species or system human, MV4-11 + K-562 + COLO205 + SK-N-BE2 + OVCAR-8; settings: read-out: apparent Kd, n = 1
SIK2 = test system: SIK2; parameters: species or system human, MV4-11 + K-562 + COLO205 + SK-N-BE2 + OVCAR-8; settings: read-out: apparent Kd, n = 1
CLK1 = test system: CLK1; parameters: species or system human, MV4-11 + K-562 + COLO205 + SK-N-BE2 + OVCAR-8; settings: read-out: apparent Kd, compound concentrations: 100 nM and 1000 nM (sheet 'Samples'), n = 1
CLK4 = test system: CLK4; parameters: species or system human, MV4-11 + K-562 + COLO205 + SK-N-BE2 + OVCAR-8; settings: read-out: apparent Kd, compound concentrations: 100 nM and 1000 nM (sheet 'Samples'), n = 1
FLT4 = test system: FLT4; parameters: species or system human, MV4-11 + K-562 + COLO205 + SK-N-BE2 + OVCAR-8; settings: read-out: apparent Kd; compound concentrations: 100 nM and 1000 nM (sheet 'Samples'), CATDS: 1.2160517778916E-2; n = 1
GAK = test system: GAK; parameters: species or system human, MV4-11 + K-562 + COLO205 + SK-N-BE2 + OVCAR-8; settings: read-out: apparent Kd; compound concentrations: 100 nM and 1000 nM (sheet 'Samples'), CATDS: 1.5691521545656201E-2; n = 1
GSK3A = test system: GSK3A; parameters: species or system human, MV4-11 + K-562 + COLO205 + SK-N-BE2 + OVCAR-8; settings: read-out: apparent Kd; compound concentrations: 100 nM and 1000 nM (sheet 'Samples'), CATDS: 1.8964305572366599E-2; n = 1
GSK3B = test system: GSK3B; parameters: species or system human, MV4-11 + K-562 + COLO205 + SK-N-BE2 + OVCAR-8; settings: read-out: apparent Kd; compound concentrations: 100 nM and 1000 nM (sheet 'Samples'), CATDS: 1.5746210655388199E-2; n = 1
PKN1 = test system: PKN1; parameters: species or system human, MV4-11 + K-562 + COLO205 + SK-N-BE2 + OVCAR-8; settings: read-out: apparent Kd; compound concentrations: 100 nM and 1000 nM (sheet 'Samples'), CATDS: 1.1966323436805501E-2; n = 1
[1] = compound concentrations:100 nM and 1000 nM (sheet 'Samples')

For `O=C(O)C(F)(F)F.O=c1[nH]ccc2nc(N[C@@H]3CCNC3)nc(Nc3cc(Cl)cc(Cl)c3)c12` [GSK2188764A], the potency estimated from few doses (AAK1; [1]) was 114 nM, the potency estimated from few doses (BMP2K; [1]) was 749 nM and the potency estimated from few doses (CSNK2A1;CSNK2A3; [1]) was 239 nM. For the same molecule, the potency estimated from few doses (CSNK2A2; [1]) was 585 nM, the potency estimated from few doses (MELK; [1]) was 765 nM and the potency estimated from few doses (NUAK1; [1]) was 27.4 nM. It also gave a potency estimated from few doses (PAK4; [1]) of 11 nM, a potency estimated from few doses (PRKAG1; [1]) of 799 nM and a potency estimated from few doses (Q6ZSR9; [1]) of 151 nM. The potency estimated from few doses (RET; [1]) was 1350 nM and the potency estimated from few doses (SIK2; [1]) was 1440 nM.
Work on `COc1cc[nH]c1/C=C1\C(=O)Nc2ccc(F)c(C#CC3(O)CCNCC3)c21.Cl` [RO0282986-001] yielded a potency estimated from few doses (AAK1; compound concentrations: 100 nM and 1000 nM (sheet 'Samples'), CATDS: 4.4387438114571E-2) of 51.7 nM, a potency estimated from few doses (BMP2K; compound concentrations: 100 nM and 1000 nM (sheet 'Samples'), CATDS: 9.1500909624849303E-2) of 17.8 nM and a potency estimated from few doses (CLK1; CATDS: 1.0356916336546E-2) of 1160 nM. The potency estimated from few doses (CLK4; CATDS: 1.25074250244867E-2) was 634 nM, the potency estimated from few doses (CSNK2A1;CSNK2A3; compound concentrations: 100 nM and 1000 nM (sheet 'Samples'), CATDS: 1.42353528510114E-2) was 450 nM and the potency estimated from few doses (CSNK2A2; compound concentrations: 100 nM and 1000 nM (sheet 'Samples'), CATDS: 2.2066768869253801E-2) was 173 nM. The potency estimated from few doses (FLT4) was 687 nM, the potency estimated from few doses (GAK) was 356 nM and the potency estimated from few doses (GSK3A) was 235 nM. The potency estimated from few doses (GSK3B) was 353 nM, the potency estimated from few doses (MELK; compound concentrations: 100 nM and 1000 nM (sheet 'Samples'), CATDS: 1.9967026123172499E-2) was 211 nM and the potency estimated from few doses (NUAK1; compound concentrations: 100 nM and 1000 nM (sheet 'Samples'), CATDS: 4.1010981116741001E-2) was 58.6 nM. For the same molecule, the potency estimated from few doses (PAK4; compound concentrations: 100 nM and 1000 nM (sheet 'Samples'), CATDS: 2.1447100630881601E-2) was 183 nM, the potency estimated from few doses (PKN1) was 720 nM and the potency estimated from few doses (PRKAG1; compound concentrations: 100 nM and 1000 nM (sheet 'Samples'), CATDS: 1.1749589380403099E-2) was 761 nM. It also gave a potency estimated from few doses (Q6ZSR9; compound concentrations: 100 nM and 1000 nM (sheet 'Samples'), CATDS: 3.8240338432775099E-2) of 65.6 nM, a potency estimated from few doses (RET; compound concentrations: 100 nM and 1000 nM (sheet 'Samples'), CATDS: 4.4247015083228598E-2) of 52 nM and a potency estimated from few doses (SIK2; compound concentrations: 100 nM and 1000 nM (sheet 'Samples'), CATDS: 1.2903831315266401E-2) of 581 nM.
In the case of `COc1cc(Nc2nccc(N3CCC(NC(=O)c4cccc(NC(C)=O)c4)C3)n2)cc(OC)c1OC` (stereo not shown) [GSK1379754A], the potency estimated from few doses (AAK1; compound concentrations: 100 nM and 1000 nM (sheet 'Samples'), CATDS: 0.175205708840038) was 410 nM and the potency estimated from few doses (Q6ZSR9; compound concentrations: 100 nM and 1000 nM (sheet 'Samples'), CATDS: 0.171045295105965) was 426 nM.
In the case of `CCn1c(-c2cccnc2O)nc2cnccc21` [SB-736715], the potency estimated from few doses (AAK1; compound concentrations: 100 nM and 1000 nM (sheet 'Samples'), CATDS: 1.3866746573900799E-2) was 1530 nM and the potency estimated from few doses (PRKAG1; compound concentrations: 100 nM and 1000 nM (sheet 'Samples'), CATDS: 1.40543588651099E-2) was 1490 nM.
`COc1ccc(Nc2nccc(-c3ccc(NC(=O)c4cc5cc(F)ccc5[nH]4)cc3)n2)cc1` [GSK1229496A] was tested, and the potency estimated from few doses (AAK1; compound concentrations: 100 nM and 1000 nM (sheet 'Samples'), CATDS: 0.25032000609497101) was 1830 nM.
For `CS(=O)(=O)Nc1cccc(-c2ccc3c(NC(=O)C4CC4)n[nH]c3c2)c1` [SB-742864], the potency estimated from few doses (AAK1; compound concentrations: 100 nM and 1000 nM (sheet 'Samples'), CATDS: 0.116591298752119) was 1410 nM, the potency estimated from few doses (BMP2K; compound concentrations: 100 nM and 1000 nM (sheet 'Samples'), CATDS: 0.11349645370011199) was 1510 nM and the potency estimated from few doses (Q6ZSR9; compound concentrations: 100 nM and 1000 nM (sheet 'Samples'), CATDS: 0.100041705724795) was 2110 nM.
`O=C1N=C(NCCCc2ccccc2)S/C1=C\c1ccc2ncccc2c1` [RO4493941-000] gave a potency estimated from few doses (AAK1; compound concentrations: 100 nM and 1000 nM (sheet 'Samples'), CATDS: 6.7611203009870793E-2) of 1120 nM, a potency estimated from few doses (CLK1; CATDS: 8.49411754848379E-2) of 528 nM and a potency estimated from few doses (CLK4; CATDS: 0.15877377246004401) of 105 nM. It also gave a potency estimated from few doses (CSNK2A1;CSNK2A3; compound concentrations: 100 nM and 1000 nM (sheet 'Samples'), CATDS: 0.35522502931524602) of 22 nM, a potency estimated from few doses (CSNK2A2; compound concentrations: 100 nM and 1000 nM (sheet 'Samples'), CATDS: 0.347313618598384) of 22.8 nM and a potency estimated from few doses (Q6ZSR9; compound concentrations: 100 nM and 1000 nM (sheet 'Samples'), CATDS: 7.1931032695021699E-2) of 898 nM.
